Consider two compounds from PubChem BioAssay AID2587 (National Center for Advancing Translational Sciences (NCATS), 2010).

SMILES strings stand for the structures. Activity calls are given as the source filed them. Calls come from the whole dose curve; as a rule, active = well fitted curve in the direction sought with a large enough effect; inactive = no such curve, though single readings can be large or run the other way.

Chain of Lysosomal acid glucosylceramidase (Homo sapiens) (P04062 whole entry N409S): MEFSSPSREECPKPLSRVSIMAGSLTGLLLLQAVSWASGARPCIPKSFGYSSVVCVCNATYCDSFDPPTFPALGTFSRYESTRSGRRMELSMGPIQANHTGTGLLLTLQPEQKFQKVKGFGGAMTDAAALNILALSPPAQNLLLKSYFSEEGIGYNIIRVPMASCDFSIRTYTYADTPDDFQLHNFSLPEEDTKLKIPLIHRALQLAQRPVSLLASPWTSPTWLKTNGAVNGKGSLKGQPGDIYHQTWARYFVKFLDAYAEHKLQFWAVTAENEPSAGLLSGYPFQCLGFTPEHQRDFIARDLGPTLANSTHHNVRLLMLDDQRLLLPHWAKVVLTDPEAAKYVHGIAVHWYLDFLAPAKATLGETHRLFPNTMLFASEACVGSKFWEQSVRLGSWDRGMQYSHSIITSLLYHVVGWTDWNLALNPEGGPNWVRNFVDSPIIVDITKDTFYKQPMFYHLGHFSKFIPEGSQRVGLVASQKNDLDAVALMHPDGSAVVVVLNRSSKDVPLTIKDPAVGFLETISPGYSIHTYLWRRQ

This assay addresses Lysosomal acid glucosylceramidase (Homo sapiens) (UniProt P04062). Kind of assay: qHTS Assay for Inhibitors and Activators of N370S glucocerebrosidase as a Potential Chaperone Treatment of Gaucher Disease: Chaperone Activity in Gauche Fibroblasts After Multi-day Incubation with Compound. As to conditions: GC immunofluorescence, 5 days. From the text:
NIH Chemical Genomics Center [NCGC] NIH Molecular Libraries Probe Production Centers Network [MLPCN] MLPCN Grant: MH086442-01 Assay Submitter (PI): Wei Zheng Glucocerebrosidase (GC) catalyzes the hydrolysis of beta-glucocerebroside to glucose and ceramide in lysosomes. Mutations in the glucocerebrosidase gene result in Gaucher disease, an autosomal recessive lysosomal storage disorder. Many of the mutations encountered in patients with Gaucher disease are missense alterations that may cause misfolding, decreased stability and/or mistrafficking of this lysosomal protein. […] These inhibitors include iminosugar analogs and three non-iminosugar inhibitors identified from a previous HTS of 62,000 compounds with the wild type recombinant enzyme. However, the enhancement of enzyme activity by the chaperone action of an enzyme inhibitor must be balanced against the direct inhibition of the enzyme. An enzyme activator could also function as a chaperone by binding to the enzyme and helping to correct its misfolding and mistrafficking. […] This assay attempts to quantitate translocated glucocerebrosidase protein in patient-derived fibroblasts following extended compound incubation. […]
NCGC Assay Protocol Summary: 1. […] Visualized using a fluorescence microscope and the intensity of fluorescence in the selected areas were calculated. […]
(In general: Quantitative high-throughput screening tests each substance at several concentrations.)
For the compound `S=C(NCCCc1cnc[nH]1)NCCCN(Cc1ccc(Cl)c(Cl)c1)c1ccc(Br)cn1`, the Potency was 316 nM (active).

For `O=S(=O)(c1ccc2ccccc2c1)N1CCN(c2nc(-c3cccs3)nc3ccccc23)CC1`, the Potency was 501 nM (active).
